TcdB inh = TcdB glycohydrolase inhibitors, primary screen, biochemical, single point, plate reader. TcdB glycohydrolase enzymatic assay. inhibition, % at 9.99 µM. AID 652162, 2013. Toxin B (Clostridioides difficile), P18177. hit rate 0.24% among 350,000; in the data active = inhibition above about 10%
Target sequence (P18177 whole entry, looked up): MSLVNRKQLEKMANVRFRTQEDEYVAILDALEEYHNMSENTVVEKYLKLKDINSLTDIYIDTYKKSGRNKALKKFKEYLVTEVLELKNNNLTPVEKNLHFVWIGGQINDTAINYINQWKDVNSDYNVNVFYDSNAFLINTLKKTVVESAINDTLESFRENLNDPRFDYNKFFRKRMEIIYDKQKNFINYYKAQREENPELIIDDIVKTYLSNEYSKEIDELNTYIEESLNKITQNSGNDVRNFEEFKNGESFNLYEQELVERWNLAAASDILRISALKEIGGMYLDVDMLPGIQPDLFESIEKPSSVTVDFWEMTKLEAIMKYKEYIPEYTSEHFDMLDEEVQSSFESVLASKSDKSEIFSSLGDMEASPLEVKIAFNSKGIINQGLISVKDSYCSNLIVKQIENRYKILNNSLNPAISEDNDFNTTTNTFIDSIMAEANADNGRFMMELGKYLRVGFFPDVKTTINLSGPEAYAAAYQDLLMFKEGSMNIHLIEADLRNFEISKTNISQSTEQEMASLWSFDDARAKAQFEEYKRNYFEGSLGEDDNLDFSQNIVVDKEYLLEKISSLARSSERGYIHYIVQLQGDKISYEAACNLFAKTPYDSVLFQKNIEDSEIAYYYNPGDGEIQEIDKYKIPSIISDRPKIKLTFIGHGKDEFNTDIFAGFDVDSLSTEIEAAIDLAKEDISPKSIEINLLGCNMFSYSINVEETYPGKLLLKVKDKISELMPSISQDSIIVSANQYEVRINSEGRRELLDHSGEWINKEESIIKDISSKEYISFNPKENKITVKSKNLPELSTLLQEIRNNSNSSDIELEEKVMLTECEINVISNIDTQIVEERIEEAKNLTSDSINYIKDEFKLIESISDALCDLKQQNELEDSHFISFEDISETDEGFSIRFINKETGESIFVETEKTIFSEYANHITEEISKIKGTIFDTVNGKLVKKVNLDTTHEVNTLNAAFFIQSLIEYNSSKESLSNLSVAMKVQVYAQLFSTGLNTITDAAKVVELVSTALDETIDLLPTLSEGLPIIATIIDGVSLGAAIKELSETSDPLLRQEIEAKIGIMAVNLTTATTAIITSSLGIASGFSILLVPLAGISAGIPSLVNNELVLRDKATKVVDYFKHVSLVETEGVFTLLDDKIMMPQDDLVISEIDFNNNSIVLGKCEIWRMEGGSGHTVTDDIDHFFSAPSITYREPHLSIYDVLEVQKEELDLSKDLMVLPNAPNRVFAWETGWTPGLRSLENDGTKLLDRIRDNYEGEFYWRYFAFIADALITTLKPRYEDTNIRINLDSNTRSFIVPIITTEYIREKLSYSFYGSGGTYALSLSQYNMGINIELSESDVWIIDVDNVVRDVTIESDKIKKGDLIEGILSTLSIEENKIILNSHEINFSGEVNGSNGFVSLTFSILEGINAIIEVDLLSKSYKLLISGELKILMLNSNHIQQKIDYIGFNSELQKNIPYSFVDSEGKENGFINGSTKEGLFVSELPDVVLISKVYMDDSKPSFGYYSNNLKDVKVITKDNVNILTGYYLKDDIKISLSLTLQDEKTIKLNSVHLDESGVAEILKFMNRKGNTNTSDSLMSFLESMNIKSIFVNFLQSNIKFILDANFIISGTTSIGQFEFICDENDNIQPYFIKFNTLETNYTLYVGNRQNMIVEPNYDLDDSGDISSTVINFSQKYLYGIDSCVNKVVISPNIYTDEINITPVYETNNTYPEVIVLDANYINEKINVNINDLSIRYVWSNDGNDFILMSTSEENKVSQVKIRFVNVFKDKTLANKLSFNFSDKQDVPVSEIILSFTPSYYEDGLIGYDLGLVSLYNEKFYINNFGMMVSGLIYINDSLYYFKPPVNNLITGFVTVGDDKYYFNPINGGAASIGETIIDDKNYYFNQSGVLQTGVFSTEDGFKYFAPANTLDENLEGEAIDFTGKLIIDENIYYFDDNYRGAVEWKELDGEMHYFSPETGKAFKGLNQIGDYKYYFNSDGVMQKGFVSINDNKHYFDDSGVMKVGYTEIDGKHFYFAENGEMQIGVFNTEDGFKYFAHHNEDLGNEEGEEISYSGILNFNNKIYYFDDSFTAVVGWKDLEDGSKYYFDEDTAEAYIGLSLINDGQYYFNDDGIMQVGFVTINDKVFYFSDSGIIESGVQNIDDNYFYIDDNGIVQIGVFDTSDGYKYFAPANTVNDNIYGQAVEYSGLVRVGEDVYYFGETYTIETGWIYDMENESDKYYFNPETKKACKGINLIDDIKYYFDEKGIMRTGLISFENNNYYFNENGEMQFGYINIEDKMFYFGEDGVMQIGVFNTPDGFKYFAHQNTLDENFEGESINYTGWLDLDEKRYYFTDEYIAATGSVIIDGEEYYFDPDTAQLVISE
PrP UTR inh = inhibition of PrP 5' UTR reporter expression | cell-based PrP 5' UTR mRNA reporter, plate reader | inhibition, % (test concentration not listed) | hit rate 0.35% among 340,000; in the data active = inhibition above about 52%
Y pestis TopoI = Yersinia pestis topoisomerase I inhibitors, primary screen, biochemical, cleavage product accumulation, plate reader, single point. DNA topoisomerase I (Yersinia pestis CO92). Y. pestis Topo-I cleavage product accumulation. activity, % at 10 µM. hit rate 0.064% among 360,000; in the data active = activity above about 50%, passing the limit was not always enough
BioA inh-1 = M. tuberculosis BioA enzyme inhibitors, primary screen, biochemical, plate reader, single point, HTS | purified M. tuberculosis BioA enzyme | inhibition, % at 9.99 µM | hit rate 0.096% among 360,000 | AID 602481, 2012; in the data active = inhibition above about 40%
BioA inh-2 = Mtb BioA enzyme inhibitors, dose response, biochemical, plate reader, cherry-pick samples, set 03; AID 651679, 2012; shares compounds with BioA inh-1; max activity, %; purified BioA enzyme; 310 tested, under 10 active;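 note: top concentration of the dilution series was 10 µM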
HepG2 tox 2 = cytotoxicity in HepG2 cells, dose response, cytotoxicity control, cell-based, plate reader, cherry-pick, two tests; shares compounds with BioA inh-1; max activity, %; 310 tested, under 10 active
3T3 cytotox 5 = cytotoxicity in NIH3T3 fibroblasts, dose response, cytotoxicity control, cell-based, plate reader, cherry-pick, two tests; shares compounds with BioA inh-1; activity change, negative = cytotoxicity, % at 26 µM; 310 tested, under 10 active
Of the large screens only hits and unclear results are named; the others gave an inactive call (follow-up assays come after a bar, where shown). Hits are enriched below; roughly 0.57% of the tested compounds scored in any of these assays. Unless noted, the rule behind the calls is not given here.

CN1c2ccc(-c3ccccc3)cc2[C@H]2[C@H](CCN2C(=O)c2ccccc2F)[C@H]1CO	BioA inh-1 46 (no result: PrP UTR inh, Y pestis TopoI) | BioA inh-2 inactive | HepG2 tox 2 inactive | 3T3 cytotox 5 inactive
CCCOC(=O)c1cccc(NC(=O)c2cccnc2)c1	BioA inh-1 43 (no result: TcdB inh) | BioA inh-2 inactive | HepG2 tox 2 inactive | 3T3 cytotox 5 inactive
CC(C)NC(=O)N[C@@H]1CC[C@@H](CCn2cc(-c3ccccc3)nn2)O[C@@H]1CO	none (no result: PrP UTR inh, Y pestis TopoI)
COc1ccc(-c2ccc3c(c2)[C@H]2[C@H](CCN2C(=O)CN2CCOCC2)[C@H](CO)N3)cc1	none (no result: PrP UTR inh, Y pestis TopoI)
COCCN1C(=O)c2ccc(C(=O)Nc3cccnc3)cc2C1=O	BioA inh-1 59 | BioA inh-2 inactive | HepG2 tox 2 inactive | 3T3 cytotox 5 inactive
Nn1c(SCCOc2ccccc2)nnc1-c1cccnc1	BioA inh-1 74 | BioA inh-2 inactive | HepG2 tox 2 inactive | 3T3 cytotox 5 inactive
C[C@H](CO)N1C[C@H](C)[C@H](CN(C)C(=O)C2CCCCC2)Oc2ncc(-c3cccnc3)cc2C1=O	none (no result: TcdB inh, PrP UTR inh, Y pestis TopoI)
O=C(c1cccc(F)c1)N1CC2(C1)[C@H](c1ccccc1)[C@H](CO)N2C(=O)C1CCOCC1	none (no result: PrP UTR inh, Y pestis TopoI, BioA inh-1)
CC(=O)c1ccc(NC(=O)COC(=O)Cc2ccsc2)cc1	BioA inh-1 47 | BioA inh-2 inactive | HepG2 tox 2 inactive | 3T3 cytotox 5 inactive
CCCNS(=O)(=O)c1ccc(NC(=O)c2cccnc2)cc1	none (no result: TcdB inh)
CCNC(=O)C[C@H]1CC[C@@H]2[C@@H](COc3ccc(NC(=O)Nc4cccc(F)c4)cc3C(=O)N2C)O1	BioA inh-1 42 (no result: PrP UTR inh, Y pestis TopoI) | BioA inh-2 inactive | HepG2 tox 2 inactive | 3T3 cytotox 5 inactive
O=C(Nc1cccnc1)c1ccc(Oc2ccccc2)cc1	BioA inh-1 69 (no result: TcdB inh) | BioA inh-2 inactive | HepG2 tox 2 inactive | 3T3 cytotox 5 inactive
CO[C@H]1CN(C)C(=O)c2ccc(NC(C)=O)cc2OC[C@@H](C)N(C(=O)c2ccc(F)cc2)C[C@H]1C	BioA inh-1 50 (no result: PrP UTR inh, Y pestis TopoI) | BioA inh-2 inactive | HepG2 tox 2 inactive | 3T3 cytotox 5 inactive
COc1ccc(-c2ccc3c(c2)[C@H]2[C@H](CCN2C(=O)Cc2cccnc2)[C@H](CO)N3C)cc1	BioA inh-1 43 (no result: PrP UTR inh, Y pestis TopoI) | BioA inh-2 inactive | HepG2 tox 2 inactive | 3T3 cytotox 5 inactive
COc1ccc(CN(C)C[C@@H]2OCCCC[C@H](C)Oc3ccc(NC(=O)Cc4ccccc4)cc3C(=O)N([C@@H](C)CO)C[C@H]2C)cc1	none (no result: TcdB inh, PrP UTR inh, Y pestis TopoI)
Cc1cccc(OCC(=O)Nc2ccccc2N2CCCC2)c1C	none
Cc1nn(-c2ccccc2)c(C)c1/C=N/NC(=O)c1cc(C(C)(C)C)[nH]n1	none (no result: TcdB inh)
COc1cc(OC)c(C(=O)Nc2cccnc2)cc1OC	BioA inh-1 85 | BioA inh-2 inactive | HepG2 tox 2 inactive | 3T3 cytotox 5 inactive
O=C(O)CSc1ncnc2scc(-c3ccc(Br)cc3)c12	BioA inh-1 45 | BioA inh-2 inactive | HepG2 tox 2 inactive | 3T3 cytotox 5 inactive
Nn1c(SC/C=C/c2ccccc2)nnc1-c1cccnc1	BioA inh-1 109 (no result: TcdB inh) | BioA inh-2 inactive | HepG2 tox 2 inactive | 3T3 cytotox 5 inactive
CC(C)(C)c1cc(C(=O)Nc2cccnc2)cc(C(=O)Nc2cccnc2)c1	BioA inh-1 45 | BioA inh-2 inactive | HepG2 tox 2 inactive | 3T3 cytotox 5 inactive
CN1c2ccc(-c3cccc(F)c3)cc2[C@@H]2[C@@H](CCN2C(=O)c2ccncc2)[C@H]1CO	BioA inh-1 50 (no result: TcdB inh, PrP UTR inh, Y pestis TopoI) | BioA inh-2 inactive | HepG2 tox 2 inactive | 3T3 cytotox 5 inactive
CNC(=O)C[C@H]1CC[C@@H]2[C@@H](COc3ccc(NC(=O)Nc4ccc(C)cc4)cc3C(=O)N2C)O1	none (no result: PrP UTR inh, Y pestis TopoI)
NC(=O)c1ccc(Oc2cccc3cccnc23)c([N+](=O)[O-])c1	BioA inh-1 42 | BioA inh-2 inactive | HepG2 tox 2 inactive | 3T3 cytotox 5 inactive
COc1ccc(C(=O)CSc2nc(-c3ccccn3)nc(C)c2Cl)cc1	none
C/C=C(/C)C(=O)OC(C)(C)[C@@H]1Cc2c(ccc3ccc(=O)oc23)O1	BioA inh-1 53 | BioA inh-2 inactive | HepG2 tox 2 inactive | 3T3 cytotox 5 inactive
Cc1oc(-c2ccccc2)nc1CN1C(=O)CN=C(c2ccccc2)c2ccccc21	none
O=C(Nc1ccc(NS(=O)(=O)c2ccccc2)cc1)c1cccnc1	BioA inh-1 52 | BioA inh-2 inactive | HepG2 tox 2 inactive | 3T3 cytotox 5 inactive
Cc1ccc(/C=C(\CCC(=O)O)c2nc3ccccc3s2)cc1[N+](=O)[O-]	BioA inh-1 90 | BioA inh-2 inactive | HepG2 tox 2 inactive | 3T3 cytotox 5 inactive
Cn1nnc2cc(C(=O)N3CCC(c4ccccc4)C3)ccc21 (stereo unspecified)	BioA inh-1 66 (no result: TcdB inh) | BioA inh-2 inactive | HepG2 tox 2 inactive | 3T3 cytotox 5 inactive
COc1ccccc1S(=O)(=O)N[C@@H]1CC[C@H](CC(=O)N2CCCCC2)O[C@@H]1CO	none (no result: PrP UTR inh, Y pestis TopoI)
CC(=O)N1CCN(c2ccc([N+](=O)[O-])cc2C=C2C(=O)NC(=O)NC2=O)CC1	BioA inh-1 44 (no result: TcdB inh) | BioA inh-2 inactive | HepG2 tox 2 inactive | 3T3 cytotox 5 inactive
COc1ccccc1NC(=S)NC1CCCC1	none (no result: BioA inh-1)
O=C(Nc1cccnc1)c1ccc(Cl)c(Cl)c1	BioA inh-1 60 | BioA inh-2 inactive | HepG2 tox 2 inactive | 3T3 cytotox 5 inactive
CCC(=O)N[C@H]1C=C[C@@H](CC(=O)NCc2ccccc2F)O[C@@H]1CO	none (no result: PrP UTR inh, Y pestis TopoI)
CC(=O)N1CC[C@@H]2[C@@H](CO)N(C)c3ccc(-c4cccc(F)c4)cc3[C@@H]21	BioA inh-1 56 (no result: PrP UTR inh, Y pestis TopoI) | BioA inh-2 inactive | HepG2 tox 2 inactive | 3T3 cytotox 5 inactive
O=C(/C=C/c1ccco1)Nc1ccccn1	none (no result: TcdB inh)
Nn1c(SCc2nc3ccccc3[nH]2)nnc1-c1cccnc1	BioA inh-1 59 (no result: TcdB inh) | BioA inh-2 inactive | HepG2 tox 2 inactive | 3T3 cytotox 5 inactive
C[C@@H]1CCCCO[C@@H](CN(C)C)[C@H](C)CN([C@H](C)CO)C(=O)c2cc(NC(=O)Nc3ccc(C(F)(F)F)cc3)ccc2O1	none (no result: PrP UTR inh, Y pestis TopoI)
Cc1nc(S(=O)(=O)NC2CCCCC2)c(C#N)c(C)c1Cl	none (no result: TcdB inh)
C/C=C/c1ccc2c(c1)O[C@@H](CN(C)C(=O)CC)[C@@H](C)CN([C@H](C)CO)S2(=O)=O	none (no result: PrP UTR inh, Y pestis TopoI)
Cc1nn(CCC(=O)O)c2nc(-c3cccnc3)cc(C(F)(F)F)c12	BioA inh-1 48 (no result: TcdB inh) | BioA inh-2 inactive | HepG2 tox 2 inactive | 3T3 cytotox 5 inactive
CCCN1C[C@H](C)[C@@H](OC)CN(C)C(=O)c2ccc(NS(=O)(=O)c3ccccc3)cc2OC[C@H]1C	none (no result: PrP UTR inh, Y pestis TopoI)
COc1ccc2c3c([nH]c2c1)[C@H](CO)NCC31CCN(C(=O)Nc2ccc(F)cc2F)CC1	none (no result: PrP UTR inh, Y pestis TopoI, BioA inh-1)

Screens deposited in PubChem by Broad Institute.
